tim23-1 inh: inhibits growth of tim23-1 mutant yeast. S. cerevisiae tim23-1 growth, BacTiter-Glo luminescence, 24 h. inhibition, % at 20 µM. 330,000 tested, 1.3% active;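 active = growth inhibition of the mutant yeast at or above 50%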;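 note: temperature-sensitive mutant grown at 25 °C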
SKKanGAS inh: SKKanGAS growth inhibition | inhibition, % at 7.5 µM | S. pyogenes SKKanGAS, kanamycin growth, BacTiter-Glo, 6 h | 300,000 tested, 1.3% active;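 active = mean replicate score, as percent of positive control median, at least 50; inconclusive = mean below 50 but one replicate at or above 50; inactive = mean and every replicate below 50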;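 note: strain carries kanamycin resistance gene driven by streptokinase promoter and grows in 40 µg/ml kanamycin; loss of luminescence reflects streptokinase promoter inhibition or plain growth inhibition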
TIM10 inh: growth inhibitors of TIM10 yeast strain. S. cerevisiae TIM10 strain growth, BacTiter-Glo luminescence, 24 h. inhibition, % at 10 µM. 330,000 tested, 1.4% active. AID 463195;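 active = inhibition of 40% or more at the single tested concentration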;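 note: wild-type TIM10 isogenic control strain grown at permissive 25 °C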
tim10-1 inh: growth inhibitors of tim10-1 mutant yeast | S. cerevisiae tim10-1 ts strain growth, BacTiter-Glo, 24 h | inhibition, % at 20 µM | 330,000 tested, 2.2% active;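 active = inhibition of at least 40%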;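 note: mutant grown at 25 °C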
NALP3 yeast inh: NALP3 inhibition in yeast; 330,000 tested, 0.39% active; inhibition, % at 10 µM; AID 2825; Yeast reconstituted NLRP3/ASC/caspase-1, beta-gal luminescence, 24 h;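 active = inhibition of 50% or more; inactive = inhibition below 50%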
PfHsp90 set2: growth inhibition of yeast expressing Plasmodium Hsp90. 310,000 tested, 0.32% active. inhibition, % at 9.4 µM. S. cerevisiae expressing PfHsp90, BacTiter-Glo ATP, 48 h; yeast lacking PDR1 and PDR3 efflux regulators;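 active = every replicate shows inhibition above about 80%, whatever the replicate mean, limit read from the data; inconclusive = mean inhibition reaches the set limit but some replicate falls short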
A number is an active result; . = inactive; ? = inconclusive; / = no result given. This is a sample that favours compounds with a hit; in the whole collection about 4.6% have one here.

SMILES | tim23-1 inh | SKKanGAS inh | TIM10 inh | tim10-1 inh | NALP3 yeast inh | PfHsp90 set2
FC(F)(F)c1cc(N2CCNCC2)c2ccccc2n1 | . | . | . | . | . | .
CCC(=O)c1ccc(OCC(=O)Nc2nc(-c3cccnc3)cs2)cc1 | . | . | . | . | . | .
CC1CCCC(NC(=O)COC(=O)Cc2ccc(Cl)cc2)C1C (centres undefined) | . | / | . | . | . | .
Cc1c(C(=O)Nc2ccc3c(c2)OCCO3)sc2nc(-c3ccccc3)cn12 | . | 70 | . | . | . | .
CC(C)Nc1nc(Oc2ccc(Cl)cc2Cl)cc(C(F)(F)F)n1 | . | 79 | . | . | . | /
O=C(COC(=O)c1cccs1)Nc1cccc(Cl)c1 | . | / | . | . | . | .
O=C(CSc1nnnn1-c1ccc(F)cc1F)Nc1ccccc1F | . | . | . | . | . | .
NS(=O)(=O)c1ccc(CCNC(=O)c2ccc3c(=O)n4c(nc3c2)CCCCC4)cc1 | . | / | . | . | . | .
CC1CN(C(=O)c2ccc(NS(=O)(=O)c3ccc(F)cc3)cc2)CC(C)O1 (centres undefined) | . | . | . | . | . | .
CC(=O)OCC1=C(C(=O)O)N2C(=O)[C@@H](NC(=O)Cc3cccs3)[C@H]2SC1 | . | 102.8 | . | . | . | .
CC(=NNC(=S)N1CC2CCC(CC2)C1)c1ccncn1 | / | / | / | / | / | 111.4
COc1ccc(C(C)(C)C)cc1NC(=O)Nc1ccc2c(c1)OCO2 | . | . | . | . | . | 86
COc1ccccc1CNC(=O)C(NS(=O)(=O)c1ccc2c(c1)OCCO2)C(C)C (centres undefined) | . | . | . | . | . | .
Cc1cccc2cc(CN(Cc3nnnn3C3CCCCC3)C3CCCC3)c3nnnn3c12 | . | . | . | . | . | 104.5
O=[N+]([O-])c1cc2no[n+]([O-])c2cc1N1CCCCC1 | / | / | / | / | / | 105
Cc1cc(Oc2ccc(-c3ccccc3)cc2)nc(N2CCOCC2)n1 | . | 54 | . | . | . | .
Cc1cccc(C(=O)NNC(=S)NC(=O)c2cccs2)c1 | . | 76 | . | . | . | .
COC(=O)c1ccc2nc(NC(=O)C3CCCCC3)sc2c1 | . | . | . | . | . | .
Oc1cccc2ccc(/C=C/c3c(F)cccc3Cl)nc12 | . | 73.8 | . | . | . | .
O=c1oc2ccccc2c2c1nnn2CCO | . | . | . | . | . | .
Cc1ccc(S[C@@H](CCN2CC[C@H](C(C)(C)C)CCC2=O)c2ccccc2)cc1 | . | 76 | . | . | . | .
Cc1cc(N2C(=O)C(O)=C(C(=O)c3cc4ccccc4o3)C2c2cccc(Cl)c2)no1 (centres undefined) | . | 83 | . | . | . | .
COc1ccc(-c2sc3ccc(OC)cc3c2C#CCCO)cc1 | . | 97.5 | . | . | . | .
O=C(c1ccc(Br)c(S(=O)(=O)N2CCOCC2)c1)N1CCN(C/C=C/c2ccccc2)CC1 | / | / | / | / | / | .
COc1ccc(Cl)cc1C(=O)NNC(=O)c1cccc([N+](=O)[O-])c1 | . | . | . | . | . | .
SMILES | tim23-1 inh | SKKanGAS inh | TIM10 inh | tim10-1 inh | NALP3 yeast inh | PfHsp90 set2
CSc1cnn(Cc2ccccc2)c(=O)c1SCc1ccccc1 | / | 67.6 | / | / | / | .
O=C(NCC1CC1)Nc1cccc(C(F)(F)F)c1 | / | . | / | / | / | .
Cc1[nH]c2ccccc2c1/C=N/Nc1ccc([N+](=O)[O-])cc1S(=O)(=O)Nc1ccc(Cl)cc1 | . | 101.9 | . | . | . | .
COC(=O)N/N=C/c1ccc(-c2ccccc2Cl)o1 | . | . | . | . | . | .
O=C(NC1CCCCCC1)C1c2ccccc2C(=O)N1Cc1cccnc1 (centres undefined) | . | . | . | . | . | /
O=C(O)c1cc(NN=C2c3ccccc3-c3ccccc32)ccc1Cl | . | . | . | . | . | .
COc1ccccc1/C=C/c1ccc2cccc(O)c2n1 | . | 97 | . | . | . | .
COc1ccc(S(=O)(=O)N2CCOC2CNC(=O)C(=O)NCCCN2CCOCC2)cc1 (centres undefined) | . | . | . | . | . | .
O=C(Nc1nnc(-c2ccc3c(c2)CCCC3)o1)c1ccccc1Cl | . | 90 | . | . | . | .
CC(NC(=O)CCNC(=O)c1ccc(C(C)(C)C)cc1)c1ccccc1 (centres undefined) | . | / | . | . | . | .
CC(C)(C)Sc1ccc(/C=N/O)cc1[N+](=O)[O-] | . | . | . | . | . | .
O=C1CC(N2CCN(c3nc4ccccc4s3)CC2)C(=O)N1Cc1cccs1 (centres undefined) | . | . | . | . | . | 104.6
COc1ccc(C2=CC3=C(Br)C(=O)C(C)(O)C(=O)C3=CO2)cc1 (centres undefined) | . | . | . | . | . | 106.8
CSc1ccc(/C=C2\CCn3c2nc2cc(C(=O)O)ccc2c3=O)cc1 | . | 52.4 | . | . | . | .
COc1cc(NC(=O)CCc2nnc3ccc(N4CCN(C)CC4)nn23)cc(OC)c1 | . | . | . | . | . | .
COC(=O)CCn1c(C)cc(C(=O)COc2ccccc2C(N)=O)c1C | . | . | . | . | . | .
N#C/C(=C\C=C\c1ccccc1)C(=O)NCc1cccnc1 | . | . | . | . | . | .
Cc1ccc(Cc2cnc(N3C(=N)SC(C)C3=O)s2)cc1 (centres undefined) | . | 90 | . | . | . | /
CCCCn1c(NC(=O)c2ccccc2Cl)c(C#N)c2nc3ccccc3nc21 | . | . | . | . | . | 77.8
COc1cc(OC)cc(C(=O)N(Cc2ccco2)c2c(N)n(Cc3ccccc3)c(=O)[nH]c2=O)c1 | / | / | / | / | / | .
COc1ccc(N2C(=NC(=O)C3CCCO3)SC3CS(=O)(=O)CC32)cc1 (centres undefined) | . | . | . | . | . | .
O=C(N/N=C/c1c(O)n(-c2ccccc2Cl)c(=O)c2ccccc12)C1COc2ccccc2O1 (centres undefined) | . | 79 | . | . | . | .
CN(CCC#N)C(=O)COC(=O)c1ccc2c(c1)C(=O)N(C1CCCCC1)C2=O | . | . | . | . | . | .
COc1ccc(N2CC(NS(=O)(=O)c3cccs3)CC2=O)cc1OC (centres undefined) | . | . | . | . | . | /
Clc1ccc2[nH]c3c(c2c1)CCc1cn[nH]c1-3 | . | . | . | . | . | 110.2
CC(C)CC(NC(=O)C(CO)NC(=O)C1CCC(=O)N1)C(N)=O (centres undefined) | . | . | . | . | . | .
Cc1nn(-c2ccc(Cl)nn2)c(=O)c2ccccc12 | . | . | . | . | . | /
O=C(/C=C/c1ccccc1)NC(=S)NNC(=O)c1ccco1 | . | 76.4 | . | . | . | .
O=C(CP(=O)(c1ccccc1)c1ccccc1)N/N=C/c1cc(Br)cc(Br)c1O | . | 101.6 | . | . | . | .

Assay outcomes: PubChem, several laboratories
